# From the supplement of paper PMC8285479
# Counter-ions that a name gives are not always drawn. ± gives the standard deviation of the averaged measurements. Over roughly 1,900 compounds, “normalised cell viability (NPI; 0 = phenylarsine oxide control, 1 = DMSO control)” has its median near 1; the lowest 2% begin near 0.039. This excerpt belongs to a sample that is enriched for the lowest values.
# Tested on: NCI-H1944
# Test: normalised cell viability (NPI; 0 = phenylarsine oxide control, 1 = DMSO control) (fraction of DMSO control); NCI-H1944 is a non-small cell lung cancer line; higher = more viable cells (less compound toxicity)
# Details: 6 days
# [1] = glucocorticoid arm: hydrocortisone 2.75 uM co-treatment, compound 1 µM
# [2] = glucocorticoid arm: hydrocortisone 2.75 uM co-treatment, compound 5 µM
# [3] = glucocorticoid arm: hydrocortisone 2.75 uM pre-treated 2 days and continued, compound 1 µM
# [4] = glucocorticoid arm: hydrocortisone 2.75 uM pre-treated 2 days and continued, compound 5 µM
# [5] = glucocorticoid arm: vehicle, compound 1 µM
# [6] = glucocorticoid arm: vehicle, compound 5 µM
# 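Note: CTB read-out in 384-well plates, triplicate wells, NPI normalised per plate against 1 µM phenylarsine oxide (0) and 0.1% DMSO (1) controls.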
Compound,normalised cell viability [1],normalised cell viability [2],normalised cell viability [3],normalised cell viability [4],normalised cell viability [5],normalised cell viability [6]
O=C1Nc2ccc(I)cc2C1=Cc1cc(Br)c(O)c(Br)c1,1.047 ± 0.0058,1.113 ± 0.0058,1.04 ± 0.01,1.08 ± 0.021,1.02 ± 0.01,1.043 ± 0.0058
Cc1nc(N=Nc2cc([N+](=O)[O-])ccc2Cl)c(COP(=O)(O)O)c(C=O)c1O [MRS 2211 sodium salt hydrate],1.003 ± 0.0061,1.023 ± 0.0058,0.9933 ± 0.0099,0.995 ± 0.036,1.01 ± 0.013,1.006 ± 0.0075
Cc1c2oc3c(C)ccc(C(=O)N[C@@H]4C(=O)N[C@H](C(C)C)C(=O)N5CCC[C@H]5C(=O)N(C)CC(=O)N(C)[C@@H](C(C)C)C(=O)O[C@@H]4C)c3nc-2c(C(=O)N[C@@H]2C(=O)N[C@H](C(C)C)C(=O)N3CCC[C@H]3C(=O)N(C)CC(=O)N(C)[C@@H](C(C)C)C(=O)O[C@@H]2C)c(N)c1=O [Dactinomycin],0.0161 ± 0.0015,0.0688 ± 0.0039,0.0397 ± 0.0056,0.183 ± 0.016,0.0046 ± 0.00021,0.0187 ± 0.0011
COc1cc2c(cc1OC)-c1c/c(=N\c3c(C)cc(C)cc3C)n(C)c(=O)n1CC2 [Trequinsin hydrochloride],1.03 ± 0.015,1.02 ± 0.022,0.908 ± 0.2,1.033 ± 0.0058,1.023 ± 0.0058,1.05 ± 0.035
CC(Cc1ccccc1)Nc1ncnc2c1ncn2C1OC(CO)C(O)C1O (stereo not drawn) [R(-)-N6-(2-Phenylisopropyl)adenosine],0.998 ± 0.002,1.01 ± 0.018,0.9997 ± 0.0096,1.03 ± 0.031,1.013 ± 0.0058,1.02 ± 0.017
CC(=O)NC(C(=O)O)C(C)(C)SN=O (stereo not drawn) [S-Nitroso-N-acetylpenicillamine],0.998 ± 0.014,1 ± 0.026,1.01 ± 0.011,0.987 ± 0.023,0.9937 ± 0.0011,0.9943 ± 0.0055
O=C1c2c(O)cc(O)cc2O[C@H](c2ccc(O)c(O)c2)[C@H]1O (racemic) [(±)-Taxifolin],1.01 ± 0.013,0.995 ± 0.0078,1.02 ± 0.035,1.01 ± 0.012,1.017 ± 0.0058,1.017 ± 0.0058
CO[C@@]12[C@H](COC(N)=O)C3=C(C(=O)C(C)=C(N)C3=O)N1C[C@@H]1N[C@@H]12 [Mitomycin; Mitomycin C],1 ± 0.013,0.00117 ± 0.0012,1.017 ± 0.0058,0.0028 ± 0.00069,0.9803 ± 0.0055,0.000408 ± 0.00038
O=C1c2c(O)ccc(O)c2C(=O)c2c(NCCNCCO)ccc(NCCNCCO)c21 [Mitoxantrone; Mitoxantrone dihydrochloride],0.181 ± 0.0045,0.00493 ± 0.00072,0.65 ± 0.012,0.0166 ± 0.0015,0.0328 ± 0.004,0.00403 ± 0.00087
O=C1c2c(O)ccc(O)c2C(=O)c2c(NCCNCCO)ccc(NCCNCCO)c21 [Mitoxantrone dihydrochloride],0.00888 ± 0.0019,0.00352 ± 0.00052,0.145 ± 0.013,0.155 ± 0.0095,0.00324 ± 0.00091,0.00617 ± 0.003
O=C1c2ccccc2C(=O)c2c(NCCc3ccc(O)cc3)ccc(NCCc3ccc(O)cc3)c21,1.01 ± 0.012,1.02 ± 0.038,1.01 ± 0.012,1.012 ± 0.0075,1.01 ± 0.0063,1.022 ± 0.0098
O=C(NCc1cccc(O)c1)Nc1nc(-c2ccncc2)cs1,0.994 ± 0.01,0.978 ± 0.021,1.01 ± 0.014,0.971 ± 0.035,0.984 ± 0.0069,0.816 ± 0.054
C=C/C(C)=C/[C@@]1(C)SC(=O)C(C)=C1O [Thiolactomycin],0.992 ± 0.0056,0.961 ± 0.021,1 ± 0.026,0.848 ± 0.23,0.9883 ± 0.0015,0.998 ± 0.012
C=CCN1CCc2c(cc(O)c(O)c2Cl)C(c2ccccc2)C1 (racemic) [(±)-Chloro-APB hydrobromide],0.9917 ± 0.0072,1.02 ± 0.01,0.989 ± 0.0061,1 ± 0.011,0.9943 ± 0.0021,0.99467 ± 0.00058
N#C/C(=C\c1ccc(-c2cc(Cl)ccc2Cl)o1)C(=O)Nc1cccc2ncccc12,0.971 ± 0.01,0.978 ± 0.035,0.984 ± 0.018,0.991 ± 0.014,0.9887 ± 0.0078,0.989 ± 0.012
COc1cccc(NC(=O)/C=C/c2ccc(Cl)cc2)c1,0.953 ± 0.015,0.884 ± 0.026,0.992 ± 0.029,0.941 ± 0.023,0.9757 ± 0.0093,0.9683 ± 0.0067
O=C(/C=C/C#Cc1cccc(NS(=O)(=O)c2ccccc2)c1)NO [Oxamflatin],0.974 ± 0.015,0.599 ± 0.44,0.992 ± 0.019,0.901 ± 0.11,0.843 ± 0.17,0.509 ± 0.54
O=C(/C=C/c1cccc(S(=O)(=O)Nc2ccccc2)c1)NO [Belinostat (PXD101)],0.9767 ± 0.0051,0.0174 ± 0.0036,1.02,0.114 ± 0.0036,0.575 ± 0.067,0.00153 ± 0.00067
"N[C@H](C(=O)O)[C@H]1C[C@@H]1C(=O)O [(2S,1'S,2'S)-2-(carboxycyclopropyl)glycine]",0.99 ± 0.0046,0.979 ± 0.019,0.994 ± 0.0095,0.978 ± 0.015,0.9847 ± 0.0055,0.9883 ± 0.0097
COC(=O)[C@]12CCC(C)(C)C[C@H]1[C@H]1C(=O)C=C3[C@@]4(C)C=C(C#N)C(=O)C(C)(C)[C@@H]4CC[C@@]3(C)[C@]1(C)CC2 [Bardoxolone Methyl],0.00114 ± 0.00058,1.08 ± 0.01,0.00366 ± 0.0014,1.1 ± 0.015,0.00138 ± 0.00077,0.858 ± 0.022
N.N.N.N.N.N.N.N.N.N.N.N.N.N.O.O.[Cl-].[Cl-].[Cl-].[Cl-].[Cl-].[Cl-].[Ru+4].[Ru+5].[Ru+5] [Ruthenium red],0.991 ± 0.01,0.974 ± 0.021,1.01 ± 0.027,0.987 ± 0.023,0.995 ± 0.0052,0.973 ± 0.0087
CC(C)(C)NCC(O)COc1cccc2[nH]c(=O)[nH]c12 (racemic),0.9973 ± 0.0023,0.974 ± 0.014,0.992 ± 0.015,0.988 ± 0.0076,0.9853 ± 0.0067,0.985 ± 0.0053
CC1c2cccc(O)c2C(O)=C2C(=O)C3(O)C(O)=C(C(N)=O)C(=O)C(N(C)C)C3C(O)C21 (stereo not drawn) [Doxycycline hydrochloride],1,0.9303 ± 0.0093,0.99 ± 0.014,0.945 ± 0.018,0.9897 ± 0.0067,0.9743 ± 0.006
